The entries come from a sample that favours hits as a whole.
IDE exosite inh – insulin-degrading enzyme (human) exo-site inhibition; purified IDE, FL-6b probe fluorescence polarization; hits give low values; actives 6.3% (n = 17,000); P14735; AID 1259349; z-score at 20 µM;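 active means z-score of -3 or lower, meaning strong loss of probe binding signal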;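 further: His-tagged human IDE residues 42-1019 made in E. coli with 30 nM FL-6b probe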
Each line names hits and unclear results; the compound was inactive in the other large screens.

COc1ccc(C[C@@H]2CCn3nncc3COC[C@@H](c3ccccc3)NC2=O)cc1	none
CCS(=O)(=O)N1CCCCN2[C@@H](CO)[C@H](c3ccc(C#Cc4ccccc4OC)cc3)[C@@H]2C1	IDE exosite inh -5.9
CN(C)CC(=O)N1[C@H](C#N)[C@@H](c2ccc(-c3ccc(C(=O)N(C)C)cc3)cc2)[C@@H]1CO	none
CCC(=O)N1C[C@@H](C)[C@@H](OC)CN(C)C(=O)c2cc(NC(=O)Nc3ccc(Cl)cc3)ccc2OC[C@H]1C	none
C[C@H](CO)N1C[C@H](C)[C@@H](CN(C)C(=O)NC2CCCCC2)OCc2ccccc2-c2ccccc2C1=O	none
O=C(CC1CC1)N1CC(=O)N2[C@@H](CO)[C@H](c3ccc(C#Cc4cccc(F)c4)cc3)[C@@H]2C1	none
OC[C@H]1[C@H](c2ccc(-c3ccccc3)cc2)[C@H]2CN(CCC(F)(F)F)CCCCN21	none
CCC(=O)NC[C@H]1[C@H](c2ccccc2)[C@H](CO)N1C(=O)C1CCC1	none
O=C(Nc1ccccc1)N1CC(=O)N2[C@H](CO)[C@@H](c3ccc(-c4ccc(F)cc4)cc3)[C@H]2C1	none
COc1ccccc1-c1ccc([C@H]2[C@@H](CO)N(C(=O)C3CCOCC3)[C@H]2C#N)cc1	IDE exosite inh -8.3
C[C@@H]1CN([C@@H](C)CO)C(=O)c2cc(NC(=O)CCCN(C)C)ccc2O[C@@H]1CN(C)Cc1ccc(Cl)c(Cl)c1	none
CCCNC(=O)N1CC2(CCN(C(=O)Nc3cccc(F)c3)CC2)c2c(n(C)c3cc(OC)ccc23)[C@H]1CO	none
O=C(C1CCC1)N1CC(=O)N2[C@H](CO)[C@@H](c3ccc(-c4ccccc4F)cc3)[C@H]2C1	none
Cc1cccc(-c2ccc([C@@H]3[C@H](CO)N4CCCCN(S(=O)(=O)c5cccs5)C[C@@H]34)cc2)c1	IDE exosite inh -8.04
N#Cc1ccc(-c2ccc([C@@H]3[C@H]4CN(S(=O)(=O)c5ccccc5)CCCCN4[C@H]3CO)cc2)cc1	none
N#C[C@H]1[C@@H](c2ccc(C#CC3(O)CCCC3)cc2)[C@@H](CO)N1C(=O)C1CCCC1	none
CN(C)C(=O)c1cccc(-c2ccc([C@@H]3[C@@H](CO)N4C(=O)CN(C(=O)C5CCCCC5)C[C@@H]34)cc2)c1	none
CCS(=O)(=O)Nc1ccc2c(c1)C(=O)N(C)[C@H]1CC[C@H](CC(=O)NCCCN3CCOCC3)O[C@H]1CO2	none
CNC[C@@H]1Oc2cc(C3=CCCC3)ccc2S(=O)(=O)N([C@@H](C)CO)C[C@H]1C	none
N#C[C@H]1[C@@H](c2ccccc2C2=CCCCC2)[C@@H](CO)N1C(=O)Cc1ccncc1	none
COc1ccccc1C#Cc1ccc([C@H]2[C@H](CO)N3CCCCN(S(C)(=O)=O)C[C@@H]23)cc1	IDE exosite inh -8.1
Cc1cccc(S(=O)(=O)N2CCCCN3[C@H](CO)[C@@H](c4ccc(-c5cccnc5)cc4)[C@@H]3C2)c1	IDE exosite inh -3.7
O=C(C1CC1)N1CC(=O)N2[C@H](CO)[C@H](c3ccc(C#CCc4ccccc4)cc3)[C@H]2C1	none
O=C(CN1CCOCC1)N1CCCCN2[C@H](CO)[C@H](c3ccc(C#Cc4ccccc4F)cc3)[C@H]2C1	IDE exosite inh -5.5
COc1ccc(-c2ccc([C@@H]3[C@H]4CN(Cc5ccc(F)cc5)CC(=O)N4[C@H]3CO)cc2)cc1	none
CN(C)CC#Cc1ccc([C@H]2[C@@H](CO)N3CCCCN(C(=O)CN(C)C)C[C@H]23)cc1	none
CN(C)CC(=O)N1CCCCN2[C@H](C1)[C@@H](c1ccc(/C=C/c3ccccc3)cc1)[C@@H]2CO	IDE exosite inh -5.9
N#C[C@@H]1N[C@@H](CO)[C@H]1c1ccc(C#CC2CCCC2)cc1	none
COc1cccc(C#Cc2ccc([C@H]3[C@@H](C#N)N(C(=O)C4CCC4)[C@@H]3CO)cc2)c1	none
COCC(=O)N1CC(=O)N2[C@H](CO)[C@H](c3ccc(C#CC(C)C)cc3)[C@@H]2C1	none
CCC(=O)N1[C@@H]2c3ccc(-c4ccc(F)cc4)c(=O)n3C[C@@H]2[C@@H](CO)[C@@H]1C(=O)N(C)C	none
O=C(Nc1ccccc1)N1CCCCN2[C@H](C1)[C@@H](c1ccc(C#CC3CC3)cc1)[C@@H]2CO	none
Cc1ccccc1-c1ccc([C@H]2[C@@H](CO)N3CCCCN(S(=O)(=O)c4cn(C)cn4)C[C@H]23)cc1	IDE exosite inh -17
CCCC#Cc1ccc([C@@H]2[C@@H](CO)N3C(=O)CN(C(=O)NCCC)C[C@H]23)cc1	none
COCC#Cc1ccc([C@H]2[C@H]3CN(C(=O)c4ccncc4)CC(=O)N3[C@H]2CO)cc1	none
O=C(Cc1ccccn1)N[C@@H]1CC[C@H](CCNS(=O)(=O)c2cccc(F)c2)O[C@H]1CO	none
CN(C[C@@H]1N[C@H](CO)[C@@H]1c1ccc(-c2ccccc2)cc1)C(=O)C1CCC1	none
O=C(CC1CC1)N1CC(=O)N2[C@@H](CO)[C@H](c3ccc(C#Cc4ccc(F)cc4)cc3)[C@@H]2C1	none
CC(C)NC(=O)N1CC(=O)N2[C@H](CO)[C@H](c3ccc(/C=C/c4ccccc4)cc3)[C@@H]2C1	none
C[C@H]1CN([C@@H](C)CO)C(=O)CCCn2cc(nn2)CO[C@H]1CN(C)C(=O)Nc1ccc2c(c1)OCO2	none

Screening results deposited in PubChem by Broad Institute.
